Hit rate of the full screen: of about 2,100 compounds, about 650 (31%) were called active. Not shown: some 16% with an inconclusive outcome. Calls follow the shape of the dose curve; as a rule, active = well fitted inhibition curve with a large enough effect; inconclusive = small, poorly fitted or top-dose-only effect; inactive = flat fitted curve, though single readings scatter. This is one part of the list.
Assay: qHTS for inhibitors of Vif-A3G interactions: Cherry picks; also: nearly all actives have a fitted effect of over 80% in size; as to activity, negative = fluorescence increase: % of control where 0% means no effect
Details: HeLa A3G-eYFP + Vif (tagged APOBEC3G with the HIV-1 protein that degrades it), 24 h; Potency: eYFP fluorescence increase; series mostly up to 36.9 µM; activity, negative = fluorescence increase: at the top concentration
Outline: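 Cherry-picked compounds tested at several concentrations on A3G-eYFP/Vif HeLa cells for 24 hours; loss of Vif-driven degradation read as eYFP fluorescence by cytometric plate imaging, 488 nm excitation, 500-530 nm emission.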
Potency is read from the fitted curve at half-maximal effect.

activity, negative = fluorescence increase, inactive:
O=C(c1ccccc1)C(CN1CCCCC1)c1ccccc1 (configuration not stated) -1.48%
CC1=C(C(=O)Nc2cccc(F)c2)C(c2ccsc2)C2=C(CC(C)(C)CC2=O)N1 (configuration not stated) -10.6%
CCOC(=O)C(C(=O)OCC)C(Nc1cccc(Br)c1)c1ccccc1 (configuration not stated) -2.02%
CCOC(=O)c1ccc(NC(=S)Nc2cccc(C)n2)cc1 3.99% [at 46.1 µM]
CC1=NN(c2ccccc2)C(=O)/C1=C/C=C/c1ccccc1 -7.4%
Cc1ccc(Cn2nnc3c(=O)n(CC(=O)NCc4ccccc4)cnc32)cc1 -0.238%
CC(C)(C)n1ncc2c(=O)n(CC(=O)NCc3ccc(F)cc3)cnc21 -5.38%
NC(=O)CSc1nc2c(sc3ccccc32)c(=O)n1CCCC(=O)NCC1CCCO1 (configuration not stated) -1.95% [at 46.1 µM]
COC(=O)COc1cccc2c(=O)n(CC(=O)NCc3ccccc3)ccc12 -15.8%
CC(=O)c1cccc(NC(=O)C2CCCN(S(=O)(=O)c3cccc4nonc34)C2)c1 (configuration not stated) -16.3% [at 46.1 µM]
Cc1ccc(NC(=S)Nc2ccccn2)c(C)c1 7.06% [at 46.1 µM]
Cn1c2ccccc2c2ccc3c(c21)C(=O)C=CC3=O -5.19% [at 46.1 µM]
COc1ccc(OC)c(-c2cc(-c3cccnc3)nc(N)c2C#N)c1 -1.36%
CSc1ccccc1NC(=O)COC(=O)/C=C/c1ccco1 -3.36% [at 46.1 µM]
O=C(OCC12CC3CC(CC(C3)C1)C2)c1ccc(NCc2cc(O)ccc2O)cc1 1.57% [at 46.1 µM]
CCCCCCN1C[C@H](O)[C@@H](n2cc(COC(=O)c3ccccc3)nn2)C[C@@H]1c1ccc(C)cc1 -7.29% [at 46.1 µM]
CCC(=O)Nc1nonc1-c1nc2ccccc2n1Cc1ccccc1 -3.53%
COc1ccc(COn2c(=O)c(C)[n+]([O-])c3ccccc32)cc1OC -5.61%
Cc1noc(C)c1COc1cccc(C(=O)OC(C)C(=O)Nc2ccc3c(c2)OCO3)c1 (configuration not stated) -0.108%
COc1ccc(-c2cnc3c(NC=O)cc(-c4ccccc4)cn23)cc1OC -28.9%
Cc1ccc(C2NC(=O)c3ccccc3N2)s1 (configuration not stated) -2.05%
COc1ccc2oc(-c3ccccc3[N+](=O)[O-])cc(=O)c2c1 -8.58%
Cc1ccc(CNC(=O)C2CC(c3cc(C(F)(F)F)cc(C(F)(F)F)c3)=NO2)o1 (configuration not stated) -0.774%
COc1cc(C2C(C#N)=C(N)Oc3cc(O)ccc32)cc(OC)c1OC (configuration not stated) -13.1%
CC(=O)c1cc2c(cc1NS(=O)(=O)c1ccc(C)cc1)OCCO2 -0.455%
CSc1ccc(C2NC(=O)c3ccccc3N2)cc1 (configuration not stated) -4.95%
N#CC(C(=S)Nc1ccccc1)c1nc2ccccc2[nH]1 (configuration not stated) -46.8% [at 46.1 µM]
Cc1c(C(=O)Nc2ccc(C(C)C)cc2)sc2nc3n(c(=O)c12)CCC3 -1.38% [at 46.1 µM]
O=C(Nc1nnc(-c2ccc3c(c2)CCCC3)o1)c1c(F)cccc1F 10.8% [at 46.1 µM]
Cc1cccc(CSc2nc(-c3cccs3)ccc2C#N)c1 -21.7% [at 46.1 µM]
Cn1c(=O)c2cc(NC(=O)NCc3ccccc3)ccc2n1C/C=C/c1ccccc1 -4.85%
O=c1c[n+]([O-])c2ccccc2n1OCc1c(F)cccc1F -23.5%
CC1(C(=O)NCc2ccco2)Cc2c(-c3ccc(C(N)=O)cc3)ccnc2O1 (configuration not stated) -4.41%
CCC(C)Sc1ccc(-c2nc3cc(C)ccn3c2NC2CCCCC2)cc1 (configuration not stated) -1.53% [at 46.1 µM]
CCOc1ccccc1NC(=O)Cn1nnc(C(=O)NCc2cccs2)c1N -20.3% [at 46.1 µM]
CS(=O)(=O)Nc1ccc(C2=NN(S(C)(=O)=O)C(c3ccc4nccnc4c3)C2)cc1 (configuration not stated) -0.0277% [at 46.1 µM]
O=S(=O)(Nc1nc2ccccc2nc1N1CCc2ccccc2C1)c1ccc(Br)cc1 -16.9% [at 46.1 µM]
CCOc1ncccc1C(=O)OCc1ccc(C(=O)OC)cc1 -9.97%
CN1C(=O)N(C)c2ccc(C=O)c3cccc1c23 0.629% [at 46.1 µM]
COc1ccc(S(=O)(=O)NN(C)c2nc(C(F)(F)F)nc3ccccc23)cc1 1.47%

Potency, active:
Cc1cc2ccccn2c1C(=O)c1ccc([N+](=O)[O-])o1 18.4 µM
CCNc1ccc(Br)cc(C(=O)/C=C/c2ccc3c(c2)OCO3)c1=O 18.4 µM
CCCN1C=CC(=CC=C(C#N)C#N)C=C1 15.8 µM
O=C(CN1C(=O)S/C(=C\c2cc(Cl)c(O)c(Cl)c2)C1=O)Nc1ccccc1 20.6 µM
COc1ccc(C(=O)c2sc3nc(-c4ccc(C)cc4)cc(C(F)(F)F)c3c2N)cc1 2.06 µM
Cn1cc(/C=C2\SC(=S)N(NC(=O)c3cccc(Cl)c3)C2=O)c2ccccc21 3.66 µM
O=C(Nc1ccc([N+](=O)[O-])cc1)C(Cc1ccccc1)N1C(=O)c2cccc3cccc(c23)C1=O (configuration not stated) 14 µM
COc1ccccc1OCC(=O)N/N=C/C=C/c1ccc([N+](=O)[O-])o1 16.4 µM
COc1cc(OC)c(OC)cc1/C=C1\Oc2cc(OCC(=O)N3Cc4ccccc4C[C@H]3C(=O)O)ccc2C1=O 4.11 µM
CCOc1ccccc1C1CC(c2cccs2)=NN1S(C)(=O)=O (configuration not stated) 13 µM
Cn1ncc(N=Cc2c(O)ccc3ccccc23)c1C(=O)Nc1cccc(Cl)c1 11.6 µM
CN(C)c1ccc(/C=C/c2ccnc3cc(Cl)ccc23)cc1 13 µM
CCN(CCCN(C)C)c1ccc(/C=C/c2ccnc3ccccc23)cc1 18.4 µM
Cc1[nH]c2ccccc2c1/C=C/c1ccc2ccccc2n1 18.4 µM
CSc1nsc(/C=C/Nc2ccc(O)cc2C)c1C#N 20.6 µM
CC(C)N1CCc2c(sc(NC(=O)c3ccc(S(=O)(=O)N4CCOCC4)cc3)c2C#N)C1 20.6 µM
Cc1nnc(N2C(=O)c3cccc4c([N+](=O)[O-])ccc(c34)C2=O)s1 18.4 µM
O=S(=O)(Nc1nc2ccccc2nc1N1CCN(c2ccccn2)CC1)c1ccc(Cl)cc1 23.1 µM
COc1ccc(C(=O)Nc2cc(C(C)=O)c(/C=C/N(C)C)oc2=O)cc1 15.8 µM
CN(C)c1ccc(/C=C/c2ccnc3c(Cl)cccc23)cc1 23.1 µM
CCOC(=O)C1C(=O)C=C(/C=C/c2ccc(N(C)C)cc2)CC1c1ccccc1 (configuration not stated) 6.51 µM
CCOc1ccc(NC(=O)/C(C#N)=C/c2ccc(N3CCCC3)c(C)c2)cc1 6.51 µM
CN(C)c1ccc(/C=C/c2nccc3ccccc23)cc1 23.1 µM
Cn1cc(/C=C2\SC(=O)N(c3ccccc3)C2=O)c2ccccc21 20.6 µM
C=C(NC(=O)C(=C)NC(=O)c1csc(C2=NC3c4csc(n4)C4NC(=O)c5csc(n5)C(C(C)(O)C(C)O)NC(=O)C5CSC(=N5)/C(=C/C)NC(=O)C(C(C)O)NC(=O)c5csc(n5)C3(CC2)NC(=O)C(C)NC(=O)C(=C)NC(=O)C(=C)NC(=O)C(C(C)C)NC2C=Cc3c(C(C)O)cc(nc3C2O)C(=O)OC4C)n1)C(N)=O (configuration not stated) 4.44 µM
CCN(CC)c1ccc2cc(-c3nnc(-c4ccccc4)o3)c(=O)oc2c1 0.627 µM
CN(C)c1ccc(/C=C/c2ccnc3ccccc23)c(N)c1 18.4 µM

From PubChem BioAssay AID651812 (National Center for Advancing Translational Sciences (NCATS), 2012)
